The values that follow come from PubChem BioAssay.

Active and inactive are the calls of the source.

The nature of assay [1]: optical density shifts of acrAB sulA E. coli – strain DRC41, OD650, 48 h, E. coli filamentation inducer project, primary screen (AID 1152).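 Also: E. coli MC1000 strain DRC41 lacking acrAB efflux pump and sulA.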 The following applies: higher = more signal, called active from +8 up or from −8 down.
A short description of assay [2]: probe aLefty1 binding on compound microarray – biochemical, small-molecule microarray, 635/667 nm fluorescence, primary screen (AID 1153).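 Also: score merges spot fluorescence with signal-to-noise ratio from the scanned slide images.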 To be noted: higher = more signal.
Assay [3] can be described thus: plasmodial surface anion channel blockers, osmotic lysis – cell-based, P. falciparum Indochina, OD700, 1 h, primary screen (AID 1154). To be noted: P. falciparum Indochina infected RBC osmotic lysis, higher = more signal, called active from +8 up or from −8 down.
Assay [4] can be described thus: plasmodial surface anion channel blockers, osmotic lysis – cell-based, P. falciparum Indochina, OD700, 2 h, primary screen (AID 1155).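 Also: lysis reports solute entry through the parasite surface anion channel PSAC.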 The following applies: P. falciparum Indochina infected erythrocytes, higher = more signal, called active from +8 up or from −8 down.
A short description of assay [5]: changes in parasitized red cell lysis, either direction – P. falciparum Indochina, OD700, 3 h, PSAC antagonist project, primary screen (AID 1156). To be noted: P. falciparum-infected erythrocytes, osmotic lysis, higher = more signal, called active from +8 up or from −8 down.
A short description of assay [6]: plasmodial surface anion channel blockers, osmotic lysis – cell-based, P. falciparum Indochina, OD700, 18 h, primary screen (AID 1157). To be noted: P. falciparum Indochina infected erythrocytes, osmotic lysis OD700, 18 h; higher = more signal, called active from +8 up or from −8 down.
Assay [7] is described as follows: S6 kinase pathway phospho-S6 level changes – cell-based, A549, cytoblot, luminescence, serum-stimulated, primary screen (AID 1158).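 Also: serum-stimulated A549 lung adenocarcinoma cells; signal is phosphorylated S6 detected by cytoblot immunostaining with HRP secondary.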 The following applies: 5 h, higher = more signal.
The target in assay [8] is NADPH oxidase 2 (Homo sapiens) (UniProt P04839). The assay can be described thus: compounds shifting NOX2 Amplex Red fluorescence – cell-based, HEK293-NOX2, PMA-stimulated, NOX inhibitor project, primary screen (AID 1159). Also: test concentration not given here. The following applies: 45 min, higher = more signal, called active from +8 up or from −8 down.
The target in assay [9] is NADPH oxidase 4 (Homo sapiens) (UniProt Q9NPH5). The experiment in a line: compounds shifting NOX4 Amplex Red fluorescence – cell-based, HEK293-NOX4, tetracycline-induced, NOX inhibitor project, primary screen (AID 1160). To be noted: HEK293-NOX4, Amplex Red H2O2 fluorescence, 45 min; higher = more signal, called active from +8 up or from −8 down.
For assay [10], the target named is NADPH oxidase 5 (Homo sapiens) (UniProt Q96PH1). The experiment in a line: compounds shifting NOX5 Amplex Red fluorescence – cell-based, HEK293-NOX5, NOX inhibitor project, primary screen (AID 1161). To be noted: HEK293-NOX5, ionomycin, 45 min, higher = more signal.
Assay [11] can be described thus: compound effects on lung adenocarcinoma cell viability – A549, calcein-AM fluorescence, 48 h, basal, profiling panel (AID 1162). Also: test concentration not given here. To be noted: higher = more signal.
A short description of assay [12]: compound effects on differentiated 3T3-L1 adipocyte viability – cell-based, 3T3-L1 adipocytes, calcein-AM fluorescence, 48 h, basal, profiling panel (AID 1163). Also: test concentration not given here. To be noted: 3T3-L1 adipocytes viability, higher = more signal.
Assay [13] in a line: compound effects on hepatocellular carcinoma cell viability – HepG2, calcein-AM fluorescence, 48 h, basal, profiling panel (AID 1164). Also: test concentration not given here. To be noted: higher = more signal.
Assay [14] in a line: compound effects on multiple myeloma cell viability – MM1S, calcein-AM fluorescence, 48 h, basal, profiling panel (AID 1165).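 Also: viability of MM1S multiple myeloma cells under basal unstimulated conditions; test concentration not given here.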 The following applies: higher = more signal.
Assay [15] is described as follows: calcein-AM signal in unstimulated myeloma cells – cell-based, calcein-AM fluorescence, 48 h, PK04 Diversity Set, profiling panel (AID 1166).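 Also: cells grown under basal conditions without added stimulus; test concentration not given here.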 The following applies: RPMI8226 myeloma viability, higher = more signal.
A short description of assay [16]: JC-1 mitochondrial signal, unstimulated HepG2 cells – cell-based, JC-1 fluorescence, 24 h, 100 nL compound, profiling panel (AID 1167). Also: test concentration not given here. To be noted: HepG2 mitochondrial potential, higher = more signal.
Assay [17] can be described thus: JC-1 mitochondrial signal, unstimulated adipocytes – cell-based, JC-1 fluorescence, 3T3-L1 adipocytes, 24 h, 100 nL compound, profiling panel (AID 1168). Also: test concentration not given here. The following applies: JC-1 mitochondrial fluorescence, higher = more signal, called active from +8 up or from −8 down.
A short description of assay [18]: JC-1 mitochondrial signal, unstimulated myeloma cells – cell-based, JC-1 fluorescence, RPMI8226, 24 h, 100 nL compound, profiling panel (AID 1169). Also: test concentration not given here. The following applies: JC-1 mitochondrial potential fluorescence, higher = more signal.
The nature of assay [19]: JC-1 mitochondrial signal, unstimulated MM1S myeloma – cell-based, JC-1 fluorescence, 24 h, 100 nL compound, profiling panel (AID 1170). Also: test concentration not given here. The following applies: MM1S mitochondrial potential, higher = more signal.
Assay [20] in a line: resazurin metabolic signal in A549 cells – cell-based, resazurin fluorescence, 24 h, PK04 Diversity Set, profiling panel (AID 1171). Also: test concentration not given here. The following applies: A549 viability, higher = more signal, called active from +8 up or from −8 down.

NADPH oxidase 5 (Homo sapiens), sequence (Q96PH1 whole entry, looked up): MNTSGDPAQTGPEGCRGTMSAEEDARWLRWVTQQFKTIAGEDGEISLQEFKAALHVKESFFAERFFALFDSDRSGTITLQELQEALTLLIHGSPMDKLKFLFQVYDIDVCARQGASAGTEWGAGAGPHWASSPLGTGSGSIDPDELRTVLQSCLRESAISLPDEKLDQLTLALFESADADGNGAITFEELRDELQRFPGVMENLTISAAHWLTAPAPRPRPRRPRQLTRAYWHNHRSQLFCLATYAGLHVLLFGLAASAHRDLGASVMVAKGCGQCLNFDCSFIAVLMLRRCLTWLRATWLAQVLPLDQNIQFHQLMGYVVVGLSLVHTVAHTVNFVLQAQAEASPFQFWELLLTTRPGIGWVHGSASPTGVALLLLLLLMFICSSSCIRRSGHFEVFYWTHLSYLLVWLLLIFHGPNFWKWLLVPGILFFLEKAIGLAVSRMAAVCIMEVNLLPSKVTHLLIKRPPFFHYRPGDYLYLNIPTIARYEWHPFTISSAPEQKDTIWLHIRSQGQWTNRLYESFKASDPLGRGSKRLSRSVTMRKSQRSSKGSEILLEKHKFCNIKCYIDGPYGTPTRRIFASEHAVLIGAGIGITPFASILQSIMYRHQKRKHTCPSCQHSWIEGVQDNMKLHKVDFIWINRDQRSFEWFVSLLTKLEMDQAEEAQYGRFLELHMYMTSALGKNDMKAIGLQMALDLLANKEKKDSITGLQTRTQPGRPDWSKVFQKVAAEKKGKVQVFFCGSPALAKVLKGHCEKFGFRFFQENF
NADPH oxidase 2 (Homo sapiens), sequence (P04839 whole entry, looked up): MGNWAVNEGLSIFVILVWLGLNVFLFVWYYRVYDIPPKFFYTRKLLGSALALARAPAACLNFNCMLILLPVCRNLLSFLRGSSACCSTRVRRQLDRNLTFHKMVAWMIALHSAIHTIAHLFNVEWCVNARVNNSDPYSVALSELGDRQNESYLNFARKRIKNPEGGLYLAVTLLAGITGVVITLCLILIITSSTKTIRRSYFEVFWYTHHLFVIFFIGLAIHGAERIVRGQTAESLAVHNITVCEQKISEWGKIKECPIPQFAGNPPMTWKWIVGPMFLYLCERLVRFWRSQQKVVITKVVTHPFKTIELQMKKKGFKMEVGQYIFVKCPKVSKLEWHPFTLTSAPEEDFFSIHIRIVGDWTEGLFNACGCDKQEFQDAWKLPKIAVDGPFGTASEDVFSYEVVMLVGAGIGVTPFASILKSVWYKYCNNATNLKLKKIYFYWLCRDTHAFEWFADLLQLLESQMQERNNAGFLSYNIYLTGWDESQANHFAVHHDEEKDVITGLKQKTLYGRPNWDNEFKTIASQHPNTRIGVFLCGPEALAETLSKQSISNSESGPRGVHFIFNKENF
NADPH oxidase 4 (Homo sapiens), sequence (Q9NPH5 whole entry, looked up): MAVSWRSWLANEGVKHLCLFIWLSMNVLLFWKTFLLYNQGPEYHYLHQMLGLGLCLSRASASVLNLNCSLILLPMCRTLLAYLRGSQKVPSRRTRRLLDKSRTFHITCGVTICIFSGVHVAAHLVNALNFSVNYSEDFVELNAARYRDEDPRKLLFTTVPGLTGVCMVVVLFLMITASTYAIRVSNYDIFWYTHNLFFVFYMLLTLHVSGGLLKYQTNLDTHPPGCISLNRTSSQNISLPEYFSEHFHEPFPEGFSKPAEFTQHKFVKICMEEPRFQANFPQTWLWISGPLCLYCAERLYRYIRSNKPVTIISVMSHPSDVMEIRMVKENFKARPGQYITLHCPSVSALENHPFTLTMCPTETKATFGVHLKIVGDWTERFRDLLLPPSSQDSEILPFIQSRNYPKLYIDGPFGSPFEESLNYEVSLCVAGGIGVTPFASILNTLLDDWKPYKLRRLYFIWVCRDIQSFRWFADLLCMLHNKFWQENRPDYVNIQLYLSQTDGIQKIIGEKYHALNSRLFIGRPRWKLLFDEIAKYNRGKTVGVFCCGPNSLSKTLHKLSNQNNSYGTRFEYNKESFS

Regarding `Cc1ccc(NN2C(C(O)c3c(F)cccc3Cl)C=CC3C(=O)N(C4CCCCC4)C(=O)C32)cc1` (stereo not given), the z-score in [1] was 0.0905 (inactive); in assay [3], 12.9 (active); in assay [4] it was 1.86 (inactive); in assay [5] it was 2.45 (inactive); in [6], 0.902 (inactive); in assay [7] it was -0.319. For the same compound, the z-score in assay [8] is -1.41 (inactive); in assay [9], -0.336 (inactive); in assay [10] it was -1.67; in assay [11], 0.57; in assay [12], -0.617; in assay [13] it was 0.934. Moreover, the z-score in assay [14] is 0.949; in assay [15] it was 0.451; in [16] it was -0.511; in [17], 0.165 (inactive); in assay [18] it was 0.0377; in assay [19], -1.04. Also, in assay [20], the z-score is 0.693 (inactive). Also, in assay [2], the composite z-score turned out to be 0.23.
As to `CCC#CCN(Cc1ccccc1Br)[C@H](/C=C/C1CC1)[C@@H](O)Cc1ccccc1`, the z-score is 2.06 (inactive) in assay [1]; -0.224 (inactive) in assay [3]; -0.834 (inactive) in [4]; -0.239 (inactive) in [5]; -1.53 (inactive) in [6]; 1.62 in assay [7]. The z-score in assay [8] was 0.214 (inactive); in [9], 1.07 (inactive); in assay [10] it was -1.2; in assay [11], -0.382; in assay [12], 0.929; in assay [13], -0.713. The z-score in assay [14] was -2.23; in assay [15] it was -3.31; in [16], -1.28; in [17], -0.611 (inactive); in assay [18] it was -0.774; in assay [19] it was -1.39. In addition, the z-score in assay [20] is 2.76 (inactive). Moreover, in assay [2], the composite z-score was -0.13.
Take `CN(C)C(=O)[C@@]1(Cc2ccccc2CN=[N+]=[N-])N=C(c2ccc(OCCCO)cc2)O[C@H]1c1ccccc1N=[N+]=[N-]`: the z-score in assay [1] is -0.383 (inactive); in assay [3], 29.9 (active); in [4] it was 26.7 (active); in assay [5], 2.61 (inactive); in [6], 6.04 (inactive); in assay [7], 1.76. Moreover, the z-score is -3.42 (inactive) in assay [8]; -0.18 (inactive) in assay [9]; -2.56 in [10]; -1.63 in assay [11]; 2 in assay [12]; -2.15 in assay [13]. In addition, the z-score is -3.03 in assay [14]; -3.98 in assay [15]; 0.129 in assay [16]; -0.052 (inactive) in [17]; -1.08 in assay [18]; -0.796 in [19]. Besides, the z-score in assay [20] was -2.09 (inactive). The compound further had a composite z-score in [2] of 1.48.
As to `CC(=O)N1CC2(CC2)CC1c1ccccc1` (stereo not given), the z-score was -1.35 (inactive) in [1]; -0.0747 (inactive) in [3]; 0.635 (inactive) in assay [4]; 0.539 (inactive) in assay [5]; 0.715 (inactive) in assay [6]; -0.0482 in assay [7]. Also, the z-score in [8] is -0.328 (inactive); in [9], -1.08 (inactive); in assay [10], -2.74; in assay [11] it was -1.64; in assay [12] it was 0.334; in [13] it was -1.34. Besides, the z-score in assay [14] was -0.386; in assay [15], -1.14; in [16], -1.15; in [17] it was -1.86 (inactive); in [18] it was 0.0805; in assay [19], 0.359. The z-score in assay [20] is -0.714 (inactive). Further, in assay [2], the composite z-score was determined as 0.433.
